Results: article PMC7862700, “An all-to-all approach to the identification of sequence-specific readers for epigenetic DNA modifications on cytosine”

Legend:
Experiment in all cases: DAPPL (digital affinity profiling via proximity ligation, sequencing); 10 mM Tris-HCl pH 7.5, 50 mM NaCl, 1 mM DTT, 4% glycerol, room temperature, 30 min; GST-TFs on glutathione beads, 16-mer random dsDNA library, 0.1% formaldehyde crosslink after washing; high values mean tight binding
Conditions in all cases: protein: recombinant; tags: N-terminal GST; dsDNA, one strand shown
ELK1 = target: T1, ELK1 (Homo sapiens, UniProt P19419 1-428)
T1 sequence: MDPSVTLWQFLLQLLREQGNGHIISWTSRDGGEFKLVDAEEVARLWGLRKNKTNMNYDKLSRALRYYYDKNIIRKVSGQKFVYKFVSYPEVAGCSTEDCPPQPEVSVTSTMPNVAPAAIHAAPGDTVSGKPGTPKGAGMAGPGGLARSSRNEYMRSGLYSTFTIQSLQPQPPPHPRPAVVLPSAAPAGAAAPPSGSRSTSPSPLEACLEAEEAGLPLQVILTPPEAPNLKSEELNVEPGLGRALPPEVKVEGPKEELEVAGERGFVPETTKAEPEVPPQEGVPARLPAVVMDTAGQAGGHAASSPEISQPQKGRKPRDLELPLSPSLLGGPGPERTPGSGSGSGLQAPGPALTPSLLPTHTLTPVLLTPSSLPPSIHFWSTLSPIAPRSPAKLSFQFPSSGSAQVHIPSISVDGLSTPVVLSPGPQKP
Procedure, shortened: (§1)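 Pools were built from human transcription factors expressed in yeast as GST fusions, captured on glutathione beads and DNA-barcoded, along with a tag-only sample. Incubation with 200 nmole of a 16-mer random double-stranded DNA library lasted 30 min at room temperature in Tris/NaCl/DTT/glycerol buffer, and was followed by washing, 0.1% formaldehyde crosslinking, proximity ligation, PCR amplification and Illumina NextSeq500 sequencing. Binding signal is the quotient of each hexamer's read frequency for a factor and its frequency for the tag-only sample.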

GABPA = target: T2, GABPA (Homo sapiens, UniProt Q06546 1-454)
T2 sequence: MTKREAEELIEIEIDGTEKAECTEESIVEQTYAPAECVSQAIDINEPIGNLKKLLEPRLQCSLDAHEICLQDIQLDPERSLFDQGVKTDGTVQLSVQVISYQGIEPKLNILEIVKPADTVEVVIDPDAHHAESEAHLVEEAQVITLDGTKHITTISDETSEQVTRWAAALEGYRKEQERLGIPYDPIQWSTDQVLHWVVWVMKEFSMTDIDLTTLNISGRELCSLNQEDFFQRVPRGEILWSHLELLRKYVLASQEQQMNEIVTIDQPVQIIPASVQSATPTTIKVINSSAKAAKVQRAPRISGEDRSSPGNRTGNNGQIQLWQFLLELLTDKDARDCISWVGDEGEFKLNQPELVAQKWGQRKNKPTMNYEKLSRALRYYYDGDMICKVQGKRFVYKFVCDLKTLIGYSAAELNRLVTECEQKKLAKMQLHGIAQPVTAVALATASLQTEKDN
Procedure, shortened: as §1

ELF1 = ELF1 (Homo sapiens, UniProt P32519 1-619)
Chain of ELF1 (P32519 whole entry): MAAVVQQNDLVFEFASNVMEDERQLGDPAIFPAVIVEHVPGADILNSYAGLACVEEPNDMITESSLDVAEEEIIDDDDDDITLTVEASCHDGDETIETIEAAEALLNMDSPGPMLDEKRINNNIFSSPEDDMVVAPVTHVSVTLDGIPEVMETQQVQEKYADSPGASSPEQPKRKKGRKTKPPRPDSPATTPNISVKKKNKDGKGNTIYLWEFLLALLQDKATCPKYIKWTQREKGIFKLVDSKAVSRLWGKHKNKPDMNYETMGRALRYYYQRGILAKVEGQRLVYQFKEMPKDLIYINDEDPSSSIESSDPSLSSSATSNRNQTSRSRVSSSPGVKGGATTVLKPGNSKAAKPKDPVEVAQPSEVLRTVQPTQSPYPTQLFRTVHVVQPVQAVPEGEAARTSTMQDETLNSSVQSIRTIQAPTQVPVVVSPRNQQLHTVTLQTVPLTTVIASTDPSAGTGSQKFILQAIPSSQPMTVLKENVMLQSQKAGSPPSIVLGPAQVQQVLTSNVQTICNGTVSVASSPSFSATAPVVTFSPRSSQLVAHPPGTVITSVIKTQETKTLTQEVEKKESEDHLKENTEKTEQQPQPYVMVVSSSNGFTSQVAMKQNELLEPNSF
Procedure, shortened: as §1

EHF = target: T3, EHF (Homo sapiens, UniProt Q9NZC4 1-300)
T3 sequence: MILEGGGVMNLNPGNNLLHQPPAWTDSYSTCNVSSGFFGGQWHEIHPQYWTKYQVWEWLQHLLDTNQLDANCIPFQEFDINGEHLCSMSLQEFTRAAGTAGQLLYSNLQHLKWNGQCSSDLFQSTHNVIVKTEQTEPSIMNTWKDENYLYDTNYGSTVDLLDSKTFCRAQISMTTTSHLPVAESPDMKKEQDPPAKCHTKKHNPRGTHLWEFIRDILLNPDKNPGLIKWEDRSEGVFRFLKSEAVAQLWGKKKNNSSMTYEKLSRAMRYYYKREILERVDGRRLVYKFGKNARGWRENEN
Procedure, shortened: as §1

SPIB = SPIB (Homo sapiens, UniProt Q01892 1-262)
Chain of SPIB (Q01892 whole entry): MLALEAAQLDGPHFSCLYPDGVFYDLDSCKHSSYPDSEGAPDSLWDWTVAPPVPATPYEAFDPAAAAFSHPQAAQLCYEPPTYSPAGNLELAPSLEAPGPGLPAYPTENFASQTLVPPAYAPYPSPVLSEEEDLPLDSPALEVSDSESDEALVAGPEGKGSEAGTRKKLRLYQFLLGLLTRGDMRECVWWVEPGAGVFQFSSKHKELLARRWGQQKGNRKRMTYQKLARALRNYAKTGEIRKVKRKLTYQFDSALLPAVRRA
Procedure, shortened: as §1

FEV = target: T4, FEV (Homo sapiens, UniProt Q99581 1-238)
T4 sequence: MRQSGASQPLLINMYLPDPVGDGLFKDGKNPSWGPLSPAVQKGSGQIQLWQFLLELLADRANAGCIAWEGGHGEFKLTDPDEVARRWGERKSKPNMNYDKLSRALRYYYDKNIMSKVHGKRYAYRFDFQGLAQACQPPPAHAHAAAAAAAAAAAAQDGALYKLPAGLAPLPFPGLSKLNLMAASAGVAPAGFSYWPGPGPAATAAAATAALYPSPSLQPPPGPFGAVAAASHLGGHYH
Procedure, shortened: as §1

ETV5 = ETV5 (Homo sapiens, UniProt P41161 1-510)
Chain of ETV5 (P41161 whole entry): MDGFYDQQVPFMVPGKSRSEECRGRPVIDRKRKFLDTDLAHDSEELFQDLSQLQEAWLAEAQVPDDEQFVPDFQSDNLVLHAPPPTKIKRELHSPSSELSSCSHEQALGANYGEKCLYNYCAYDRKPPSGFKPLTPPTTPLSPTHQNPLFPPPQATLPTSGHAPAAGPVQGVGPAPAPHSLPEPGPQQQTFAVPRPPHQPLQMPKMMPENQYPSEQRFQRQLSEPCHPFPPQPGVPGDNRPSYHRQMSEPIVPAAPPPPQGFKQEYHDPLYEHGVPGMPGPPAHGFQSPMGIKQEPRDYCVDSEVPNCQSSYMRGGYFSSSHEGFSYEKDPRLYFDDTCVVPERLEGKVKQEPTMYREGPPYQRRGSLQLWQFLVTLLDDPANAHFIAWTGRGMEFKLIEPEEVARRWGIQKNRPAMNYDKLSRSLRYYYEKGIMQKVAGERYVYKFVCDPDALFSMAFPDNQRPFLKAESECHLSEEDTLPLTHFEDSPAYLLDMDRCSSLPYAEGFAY
Procedure, shortened: as §1

ELF4 = ELF4 (Homo sapiens, UniProt Q99607 1-663)
Chain of ELF4 (Q99607 whole entry): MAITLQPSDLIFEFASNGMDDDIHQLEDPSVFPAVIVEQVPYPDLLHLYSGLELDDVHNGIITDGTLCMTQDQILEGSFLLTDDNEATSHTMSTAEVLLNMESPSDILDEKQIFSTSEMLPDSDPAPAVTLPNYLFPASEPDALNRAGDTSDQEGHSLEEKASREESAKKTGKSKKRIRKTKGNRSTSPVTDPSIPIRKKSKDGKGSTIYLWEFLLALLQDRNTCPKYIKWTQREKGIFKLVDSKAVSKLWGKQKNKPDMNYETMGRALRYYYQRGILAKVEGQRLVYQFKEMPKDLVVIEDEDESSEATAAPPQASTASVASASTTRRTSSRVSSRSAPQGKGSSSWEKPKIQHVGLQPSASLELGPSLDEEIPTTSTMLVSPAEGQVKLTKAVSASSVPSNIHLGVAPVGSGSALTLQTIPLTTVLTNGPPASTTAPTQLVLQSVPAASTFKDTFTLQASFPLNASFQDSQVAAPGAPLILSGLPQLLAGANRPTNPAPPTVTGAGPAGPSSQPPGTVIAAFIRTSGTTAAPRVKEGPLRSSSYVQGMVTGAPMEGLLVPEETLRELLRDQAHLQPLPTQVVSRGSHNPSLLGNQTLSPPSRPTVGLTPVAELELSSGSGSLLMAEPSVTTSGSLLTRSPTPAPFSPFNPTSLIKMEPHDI
Procedure, shortened: as §1

ELK4 = target: T5, ELK4 (Homo sapiens, UniProt P28324-2 1-405)
T5 sequence: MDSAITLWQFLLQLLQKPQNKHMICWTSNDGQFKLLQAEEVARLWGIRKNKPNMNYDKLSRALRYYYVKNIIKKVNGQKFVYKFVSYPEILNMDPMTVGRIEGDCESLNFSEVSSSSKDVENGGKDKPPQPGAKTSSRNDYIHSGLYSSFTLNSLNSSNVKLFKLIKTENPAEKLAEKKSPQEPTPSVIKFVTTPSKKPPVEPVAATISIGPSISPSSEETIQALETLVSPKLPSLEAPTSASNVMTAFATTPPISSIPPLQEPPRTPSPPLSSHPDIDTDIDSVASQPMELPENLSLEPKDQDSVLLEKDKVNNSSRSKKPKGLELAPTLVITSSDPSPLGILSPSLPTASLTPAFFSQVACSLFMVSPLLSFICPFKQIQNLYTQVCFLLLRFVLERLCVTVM
Procedure, shortened: as §1

ETV2 = target: T6, ETV2 (Homo sapiens, UniProt O00321 1-342)
T6 sequence: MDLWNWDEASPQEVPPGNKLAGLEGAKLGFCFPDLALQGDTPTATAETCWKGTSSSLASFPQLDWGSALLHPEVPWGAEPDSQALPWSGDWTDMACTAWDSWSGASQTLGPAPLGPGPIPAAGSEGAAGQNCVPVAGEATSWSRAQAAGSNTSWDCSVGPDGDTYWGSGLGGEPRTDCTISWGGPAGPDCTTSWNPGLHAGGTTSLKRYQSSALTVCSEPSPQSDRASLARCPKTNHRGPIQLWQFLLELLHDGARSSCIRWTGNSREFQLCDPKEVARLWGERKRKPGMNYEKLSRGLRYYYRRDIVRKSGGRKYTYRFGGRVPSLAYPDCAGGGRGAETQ
Procedure, shortened: as §1

ELF3 = target: T7, ELF3 (Homo sapiens, UniProt P78545 1-371)
T7 sequence: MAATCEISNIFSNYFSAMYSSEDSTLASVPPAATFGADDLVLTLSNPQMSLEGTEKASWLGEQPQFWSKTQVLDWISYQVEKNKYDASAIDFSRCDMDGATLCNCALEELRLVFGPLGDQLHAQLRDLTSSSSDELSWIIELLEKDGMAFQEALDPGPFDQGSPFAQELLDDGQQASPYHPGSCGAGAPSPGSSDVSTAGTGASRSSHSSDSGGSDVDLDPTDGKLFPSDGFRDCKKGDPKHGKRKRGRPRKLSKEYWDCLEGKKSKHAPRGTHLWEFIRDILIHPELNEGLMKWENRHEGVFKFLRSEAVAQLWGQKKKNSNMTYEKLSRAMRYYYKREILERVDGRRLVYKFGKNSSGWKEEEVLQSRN
Procedure, shortened: as §1

ETV1 = ETV1 (Homo sapiens, UniProt P50549 1-477)
Chain of ETV1 (P50549 whole entry): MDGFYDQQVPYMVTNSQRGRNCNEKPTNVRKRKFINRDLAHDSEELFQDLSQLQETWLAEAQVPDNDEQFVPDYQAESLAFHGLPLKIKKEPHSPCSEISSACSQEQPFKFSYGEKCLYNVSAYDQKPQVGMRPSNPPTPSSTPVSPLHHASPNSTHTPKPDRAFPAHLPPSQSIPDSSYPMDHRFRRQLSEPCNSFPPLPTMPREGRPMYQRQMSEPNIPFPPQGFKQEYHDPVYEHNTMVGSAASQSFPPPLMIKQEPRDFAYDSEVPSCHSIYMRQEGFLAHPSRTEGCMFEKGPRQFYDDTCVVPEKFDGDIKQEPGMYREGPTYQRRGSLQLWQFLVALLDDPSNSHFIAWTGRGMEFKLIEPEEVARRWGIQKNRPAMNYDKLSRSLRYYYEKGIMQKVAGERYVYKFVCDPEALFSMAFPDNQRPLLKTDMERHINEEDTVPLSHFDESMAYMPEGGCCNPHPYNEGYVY
Procedure, shortened: as §1

ETS2 = target: T8, ETS2 (Homo sapiens, UniProt P15036 1-469)
T8 sequence: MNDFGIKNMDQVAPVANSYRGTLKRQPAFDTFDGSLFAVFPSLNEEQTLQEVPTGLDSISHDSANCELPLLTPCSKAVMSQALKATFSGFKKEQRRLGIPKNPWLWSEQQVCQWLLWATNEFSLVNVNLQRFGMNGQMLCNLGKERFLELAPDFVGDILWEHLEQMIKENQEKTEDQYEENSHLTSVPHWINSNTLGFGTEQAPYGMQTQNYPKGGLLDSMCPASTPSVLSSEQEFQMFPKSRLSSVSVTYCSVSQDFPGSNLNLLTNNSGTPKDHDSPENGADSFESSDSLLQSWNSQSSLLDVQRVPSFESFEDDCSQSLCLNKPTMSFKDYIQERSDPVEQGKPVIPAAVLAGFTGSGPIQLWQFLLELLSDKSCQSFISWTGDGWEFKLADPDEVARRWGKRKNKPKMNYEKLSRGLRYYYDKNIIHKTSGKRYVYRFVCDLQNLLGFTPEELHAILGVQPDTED
Procedure, shortened: as §1

ETV3 = target: T9, ETV3 (Homo sapiens, UniProt P41162-2 1-143)
T9 sequence: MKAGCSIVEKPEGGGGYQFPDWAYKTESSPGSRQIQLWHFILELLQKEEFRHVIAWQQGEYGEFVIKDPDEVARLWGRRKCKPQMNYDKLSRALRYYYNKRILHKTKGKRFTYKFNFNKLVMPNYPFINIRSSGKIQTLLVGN
Procedure, shortened: as §1

With CACGCA the binding signal (ELK1) was 1.01 fold enrichment (6-mer frequency, TF over GST control), the binding signal (GABPA) was 1.02 fold enrichment (6-mer frequency, TF over GST control) and the binding signal (ELF1) was 1.05 fold enrichment (6-mer frequency, TF over GST control). The binding signal (EHF) was 1.01 fold enrichment (6-mer frequency, TF over GST control), the binding signal (SPIB) was 1.01 fold enrichment (6-mer frequency, TF over GST control) and the binding signal (FEV) was 1.02 fold enrichment (6-mer frequency, TF over GST control). For the same sequence, the binding signal (ETV5) was 1.05 fold enrichment (6-mer frequency, TF over GST control), the binding signal (ELF4) was 1.03 fold enrichment (6-mer frequency, TF over GST control) and the binding signal (ELK4) was 1.11 fold enrichment (6-mer frequency, TF over GST control). The binding signal (ETV2) was 1.18 fold enrichment (6-mer frequency, TF over GST control), the binding signal (ELF3) was 1.04 fold enrichment (6-mer frequency, TF over GST control) and the binding signal (ETV1) was 1.09 fold enrichment (6-mer frequency, TF over GST control). For the same sequence, the binding signal (ETS2) was 1.03 fold enrichment (6-mer frequency, TF over GST control) and the binding signal (ETV3) was 1.07 fold enrichment (6-mer frequency, TF over GST control).
